Source: PubChem BioAssay (several laboratories)
Hits are enriched below; roughly 5% of the tested compounds scored in any of these assays.
SENP8 block-1 – SENP8 protease inhibition. Q96LD8. purified SENP8, Z-RLRGG-aminoluciferin cleavage, luminescence. inhibition, % at 10 µM. 330,000 tested, 1.2% active. AID 2540; in the data active = inhibition above about 50%
Target sequence (Q96LD8 whole entry, looked up): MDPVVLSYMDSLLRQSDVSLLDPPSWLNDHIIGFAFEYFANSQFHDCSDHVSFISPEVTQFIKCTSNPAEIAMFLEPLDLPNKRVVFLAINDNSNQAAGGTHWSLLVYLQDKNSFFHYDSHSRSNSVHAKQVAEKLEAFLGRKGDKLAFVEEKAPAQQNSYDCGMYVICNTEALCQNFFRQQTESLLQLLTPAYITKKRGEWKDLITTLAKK
SENP6 inh – SENP6 protease inhibition; Recombinant SENP6 catalytic domain, aminoluciferin luminescence; inhibition, % at 10 µM; 330,000 tested, 1.8% active; AID 2599;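 active = inhibition above about 50% at the single tested dose, limit read from the data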;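 note: plate controls were DMSO wells with enzyme for no effect and DMSO wells lacking enzyme for full effect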
EBI2 antag – EBI2 (human) antagonism; P32249; EBI2 beta-arrestin recruitment, luminescence, 7a,25-OHC stimulated; inhibition, % at 5 µM; 360,000 tested, 0.81% active; in the data active = inhibition above about 38%;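 note: enzyme fragment complementation signal reports receptor beta-arrestin coupling in cells; 0% = agonist plus DMSO wells and 100% = wells without agonist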
AHR activator – activators of human aryl hydrocarbon receptor | AHR-responsive luciferase reporter cells, luminescence | 320,000 tested, 2.5% active | activation, % at 5 µM | P35869; in the data active = activation above about 47%;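 note: 0% = vehicle wells and 100% = reference agonist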
SENP7 block – inhibitors of human SENP7 protease. Q9BQF6. recombinant SENP7, Z-RLRGG-aminoluciferin luminescence, 40 min. inhibition, % at 5 µM. 330,000 tested, 1.5% active. AID 434973;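 active = inhibition above about 50% at the single test dose, limit read from the data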;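 note: plate controls were DMSO with enzyme for no effect and no enzyme buffer wells for full effect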
Target sequence (Q9BQF6 706-1050 limits assumed): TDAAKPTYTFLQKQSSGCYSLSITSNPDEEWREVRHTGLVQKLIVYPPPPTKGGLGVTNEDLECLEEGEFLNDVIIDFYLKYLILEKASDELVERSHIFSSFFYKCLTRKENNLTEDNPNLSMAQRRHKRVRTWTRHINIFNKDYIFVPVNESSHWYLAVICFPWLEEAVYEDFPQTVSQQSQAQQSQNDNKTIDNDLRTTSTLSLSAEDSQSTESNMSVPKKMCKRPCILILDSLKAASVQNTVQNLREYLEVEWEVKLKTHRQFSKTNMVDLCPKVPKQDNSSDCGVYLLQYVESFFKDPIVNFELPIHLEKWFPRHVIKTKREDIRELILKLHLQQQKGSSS
SENP8 block-2 – SENP8 (human) protease inhibition | Q96LD8 | recombinant SENP8, Nedd8 substrate fluorescence | inhibition, % at 20 µM | 360,000 tested, 0.64% active; in the data active = inhibition mostly above about 40%, no sharp cut-off; inactive = mostly below about 27%
* = called active by the depositor.

For COC(=O)c1c(C)[nH]c(O)c1C=Nc1ccc(C(C)C)cc1 the results were SENP8 block-1 -9, SENP6 inh -2, EBI2 antag 1, AHR activator 90*, SENP7 block -14 and SENP8 block-2 -8.
Screening CCCCCCCCC1CC(C(=O)Nc2ccccc2)C(=O)O1 (stereo unspecified) returned SENP8 block-1 8, SENP6 inh -15, EBI2 antag -6, AHR activator 1, SENP7 block -3 and SENP8 block-2 23.
`Sc1ccccc1N=Cc1cccs1` gave EBI2 antag -3 and SENP8 block-2 -472.
CC1=NN(c2ccc([N+](=O)[O-])cc2)C(=O)C1 was read as EBI2 antag 8 and SENP8 block-2 71*.
Screening CCn1c2ccccc2c2cc(NC(=O)c3cc(C)on3)ccc21 returned SENP8 block-1 1, SENP6 inh -4, EBI2 antag 11, AHR activator 53*, SENP7 block 0 and SENP8 block-2 -6.
Cc1cc(C)c(C)c(S(=O)(=O)NCC(=O)NCC2CCCCC2)c1C was read as SENP8 block-1 -8, SENP6 inh 18, EBI2 antag 1, AHR activator 2, SENP7 block 0 and SENP8 block-2 5.
Cc1cc(C)n(-c2ccc(C(=O)Nc3nnc(C)s3)cc2)n1 was read as SENP8 block-1 -11, SENP6 inh -17, EBI2 antag -1, AHR activator 0, SENP7 block 12 and SENP8 block-2 -6.
Screening Cc1nn(-c2ccccc2)c(=S)c2ccccc12 returned SENP8 block-1 -1, SENP6 inh 13, EBI2 antag -5, AHR activator 14, SENP7 block 0 and SENP8 block-2 4.
Screening Oc1c(C=NCc2ccccc2)sc2ccccc12 returned SENP8 block-1 -6, SENP6 inh 6, EBI2 antag -1, AHR activator 8, SENP7 block -5 and SENP8 block-2 -29.
`CC(C)c1ccccc1NC(=O)Nc1ccc2c(c1)OCO2` gave SENP8 block-1 -2, SENP6 inh 3, EBI2 antag 2, AHR activator 56*, SENP7 block -13 and SENP8 block-2 9.
For CCn1c2ccccc2c2cc(NC(=O)CSc3nnc(-c4cccc(F)c4)o3)ccc21 the results were SENP8 block-1 -1, SENP6 inh -10, EBI2 antag -2, AHR activator 59*, SENP7 block 5 and SENP8 block-2 2.
Cc1ccccc1/C=N/n1c(-c2cc(-c3ccccc3)n[nH]2)n[nH]c1=S was read as SENP8 block-1 -9, SENP6 inh -5, EBI2 antag 24, AHR activator 16, SENP7 block -13 and SENP8 block-2 12.
Screening c1ccc(-c2cc(-c3ccccc3)ncn2)cc1 returned SENP8 block-1 1, SENP6 inh -13, EBI2 antag 6, AHR activator 0, SENP7 block 1 and SENP8 block-2 11.
COc1cccc(OC)c1C(=O)NC(=S)Nc1ccc2c(c1)Cc1ccccc1-2 was read as SENP8 block-1 -3, SENP6 inh 3, EBI2 antag 16, AHR activator 15, SENP7 block 5 and SENP8 block-2 13.
For CN(C)c1ccc(NC(=O)CSc2nnc(-c3cnccn3)n2C)cc1 the results were SENP8 block-1 -9, SENP6 inh -12, EBI2 antag -5, AHR activator 51*, SENP7 block -10 and SENP8 block-2 -2.
CCOc1ccccc1N1CCN(C(=O)c2cc(C)oc2C)CC1 was read as SENP8 block-1 -1, SENP6 inh -1, EBI2 antag 7, AHR activator 0, SENP7 block 3 and SENP8 block-2 5.
For COc1ccccc1-c1nc(C(N)=O)c2[nH]c(=O)n(-c3cccc(C)c3)c2n1 the results were SENP8 block-1 -9, SENP6 inh -24, EBI2 antag 6, AHR activator 66*, SENP7 block 3 and SENP8 block-2 -253.
Screening Nc1ccc2oc(-c3cccc4ccccc34)nc2c1 returned SENP8 block-1 14, SENP6 inh 27, EBI2 antag -5, AHR activator 53*, SENP7 block 3 and SENP8 block-2 -484.
O=C(Nc1ccc2c(c1)OCO2)c1cnn2cccnc12 was read as SENP8 block-1 0, SENP6 inh 16, EBI2 antag -8, AHR activator 108*, SENP7 block -8 and SENP8 block-2 0.
Nc1ccc(S(N)(=O)=O)cc1N was read as SENP8 block-1 7, SENP6 inh 1, EBI2 antag -15, AHR activator 115*, SENP7 block 1 and SENP8 block-2 -29.
N#Cc1c(N)sc(=S)c2c1CCN(Cc1ccccc1)C2 was read as SENP8 block-1 96*, SENP6 inh 94*, AHR activator 2 and SENP7 block 79*.
COc1ccc(CCNC(=O)CSc2ccc3nnc(CCNC(=O)c4ccccc4)n3n2)cc1OC was read as SENP8 block-1 1, SENP6 inh 0, EBI2 antag -5, AHR activator -12, SENP7 block 3 and SENP8 block-2 7.
`CCOC(=O)CSc1ccc(C(=O)Nc2ccc(Cl)cc2)cn1` gave SENP8 block-1 -3, SENP6 inh -30, EBI2 antag 28, AHR activator 58*, SENP7 block -10 and SENP8 block-2 4.
`COc1ccc(OC)c(Nc2nc(-c3sc(NC(=O)CC(C)C)nc3C)cs2)c1` gave SENP8 block-1 2, SENP6 inh -5, EBI2 antag 9, AHR activator 73*, SENP7 block 0 and SENP8 block-2 -185.
CCN(CC)C(=O)c1cc2c(=O)n3cccc(C)c3nc2s1 was read as SENP8 block-1 -8, SENP6 inh -24, EBI2 antag -1, AHR activator 47*, SENP7 block -4 and SENP8 block-2 -276.
Cc1ccccc1C(=O)N1CCN(c2ccc([N+](=O)[O-])c(N3CCOCC3)c2)CC1 was read as SENP8 block-1 -2, SENP6 inh -17, EBI2 antag -6, AHR activator 0, SENP7 block -1 and SENP8 block-2 29.
Screening Cc1ccc(C(=O)Nc2sc3c(c2C#N)CCCCC3)cc1C returned SENP8 block-1 -1, SENP6 inh -25, EBI2 antag 11, AHR activator 71*, SENP7 block -4 and SENP8 block-2 -54.
`Cc1ccc(NC(=O)CSc2nnc(-c3cccs3)o2)cc1S(=O)(=O)N(C)C` gave SENP8 block-1 -1, SENP6 inh -8, AHR activator 56* and SENP7 block 7.
Screening CCOC(=O)/C=C/C(=O)OCC(=O)Nc1ccc([N+](=O)[O-])cc1 returned SENP8 block-1 -3, SENP6 inh -9, EBI2 antag -4, AHR activator -1, SENP7 block -8 and SENP8 block-2 16.
For NC(=S)N/N=C\c1c(OCc2ccccc2Cl)ccc2ccccc12 the results were SENP8 block-1 -8, SENP6 inh -22, EBI2 antag 19, AHR activator 70*, SENP7 block -4 and SENP8 block-2 -160.
For Nc1nc(N)c(N=Nc2ccc(C(=O)O)cc2)c(N)n1 the results were SENP8 block-1 -19, SENP6 inh -50, EBI2 antag -2, AHR activator -1, SENP7 block -17 and SENP8 block-2 30.
